This note sets out measurements from PubChem BioAssay (Tox21).

Results filed as inconclusive are left out. Values without a mark were called inactive. Calls of active or inactive are those of the source. Calls come from the whole dose curve.
% is set by controls: 0 for no effect and ±100 for the full control effect; potency is the fitted concentration of half-maximal effect.

Sequence of Muscarinic acetylcholine receptor M1 (Homo sapiens) (P11229 whole entry, looked up): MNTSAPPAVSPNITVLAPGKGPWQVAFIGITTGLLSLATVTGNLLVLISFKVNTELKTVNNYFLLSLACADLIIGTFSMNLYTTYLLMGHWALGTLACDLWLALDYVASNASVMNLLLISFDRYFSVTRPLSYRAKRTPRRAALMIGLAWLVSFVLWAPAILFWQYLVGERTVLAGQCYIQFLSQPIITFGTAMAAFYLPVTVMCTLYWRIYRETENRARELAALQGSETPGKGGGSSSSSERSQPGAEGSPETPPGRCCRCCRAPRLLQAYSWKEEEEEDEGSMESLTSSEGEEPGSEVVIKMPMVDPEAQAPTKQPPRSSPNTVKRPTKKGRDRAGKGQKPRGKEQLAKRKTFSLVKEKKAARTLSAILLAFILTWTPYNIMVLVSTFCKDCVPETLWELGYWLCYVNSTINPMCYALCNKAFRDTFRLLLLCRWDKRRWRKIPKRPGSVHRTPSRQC

In this experiment the target is Muscarinic acetylcholine receptor M1 (Homo sapiens) (UniProt P11229). As to the kind of experiment: Cholinergic receptor muscarinic 1 (CHRM1) small molecule antagonists, cell-based qHTS assay (AID 1963588). Note: nearly all actives have a fitted effect of over 40% in size. Conditions: CHRM1-CHO antagonist mode, calcium flux fluorescence; series mostly up to 61.5 µM; activity, negative = inhibition: at the top concentration. From the text:
National Center for Advancing Translational Sciences [NCATS]
Division of Preclinical Innovation [DPI]
U.S. Environmental Protection Agency [EPA]
National Institutes of Environmental Health Sciences [NIEHS]
National Toxicology Program [NTP]
U.S. Food and Drug Administration [FDA]
The CHRM1 is a muscarinic receptor. This receptor plays a crucial role in learning and memory processes and has long been identified as a promising therapeutic target for the improvement of cognitive decline in Alzheimer's disease (AD). The CHRM1-CHO cell line stably expressing human muscarinic acetylcholine receptor M1 (CHRM1) can be used for screening agonists and antagonists of interactions between CHRM1 and its ligands. The CHRM1-CHO Calcium Flux Assay is a homogeneous fluorescence-based assay for detecting the intracellular calcium level using FDSS kinetic plate reader system.
Tox21 Assay Protocol Summary:
CHRM1-CHO cells were dispensed at 1000 cells/3uL/well in 1536-well black-clear bottom plates using a Multidrop Dispenser. After the assay plates were incubated at a 37 C/5% CO2 incubator for 18 h, 3 uL of Dye Loading Buffer was transferred to the assay plate by a Flying Reagent Dispenser. The assay plates were incubated at 37 C for 1h. For antagonist mode, 23 nL of compounds dissolved in DMSO, positive controls or DMSO only was transferred to the assay plate by a pin tool. After 5 min incubation at room temperature, 1.5 uL of acetylcholine at 50nM was added to each well. The fluorescence intensity in the plates was measured using FDSS 7000EX kinetic plate reader for 3 min at 1 sec intervals. Each test compound was measured at 15 concentrations in three independent runs.
Background: qHTS replaces the single test concentration by a dilution series.
In the case of `BrCC1CO1` (stereo not given), the “activity, negative = inhibition” value is 24.2%.
Still for that read-out and setting: the same measure for `O=c1[nH]oc2c1CCNC2`: -3.23% [at 28.3 µM].
Take `C[C@@H](N)[C@@H](O)c1ccccc1`: the “activity, negative = inhibition” value was 0.335% [at 28.3 µM].
Still for that read-out and setting: the result for `O=C(O)c1cccc(Cl)c1` reads 4.45%; that for `C#CC(O)(C=CCl)CC` (stereo not given), 3.27% [at 28.3 µM].
Consider `CC[C@H](C)[C@H]1O[C@]2(C=C[C@@H]1C)C[C@@H]1C[C@@H](C/C=C(\C)[C@@H](O[C@H]3C[C@H](OC)[C@@H](O[C@H]4C[C@H](OC)[C@@H](NC)[C@H](C)O4)[C@H](C)O3)[C@@H](C)/C=C/C=C3\CO[C@@H]4[C@H](O)C(C)=C[C@@H](C(=O)O1)[C@]34O)O2`, for which the Potency was 23.7 µM (active).
As to `CC(=O)/C=C/c1ccc2c(c1)OCO2`, the “activity, negative = inhibition” value is -13.5%.
Consider `Nc1cc2c3c(c1)C(c1ccccc1)=N[C@@H](NC(=O)c1cccnc1)C(=O)N3CC2`, for which the “activity, negative = inhibition” value is 1.54%.
The same measure, in the same setting: the result for `O=S1(=O)OCCO1` reads 35.3%.
Same read-out and setting: the same measure for `CC(Cl)(Cl)[N+](=O)[O-]`: 14.5%; for `Cc1ccc2nc3sc(=O)sc3nc2c1`: 5.56% [at 12.6 µM]; for `CCCOC(=O)Cc1ccc(OCC(=O)N(CC)CC)c(OC)c1`: -8.38% [at 28.3 µM].
As to `S=C=NCc1ccccc1`, the “activity, negative = inhibition” value is -20%.
Still for that read-out and setting: the result for `N#Cc1sc2c(=O)c3ccccc3c(=O)c=2sc1C#N` reads 9.37%; that for `O=C(O)CBr`, 4.78%.
As to `COC1=CC(=O)O[C@@H](CCc2ccccc2)C1`, the “activity, negative = inhibition” value is 2.79%.
Take `Cc1cc(C2CC2)nc(Nc2ccccc2)n1`: the Potency is 14.9 µM (active).
With `C[C@]12CC[C@H]3[C@@H](CCC4=CC(=O)CC[C@@]43C)[C@@H]1CC[C@@H]2C(=O)O`, the “activity, negative = inhibition” value was -26.3% [at 28.3 µM].
As to `COP(=S)(OC)Oc1ccc([N+](=O)[O-])cc1Cl`, the “activity, negative = inhibition” value is -4.32%.
On the same count and under the same terms, the result for `O=C(O)COc1nc(Cl)c(Cl)cc1Cl` reads 5.83%.
On the same count and under the same terms, the same measure for `O=[N+]([O-])c1ccc(Nc2ccccc2)cc1`: 7.76%; for `O=C1C(Cl)C(CCl)CN1c1cccc(C(F)(F)F)c1` (stereo not given): -1.7%; for `Oc1cccc(-c2ccccc2)c1`: 5.26%.
On the same count and under the same terms, the result for `CCCC(Cn1cncn1)c1ccc(Cl)cc1Cl` (stereo not given) reads -6.2%; that for `COCc1cnc(C2=NC(C)(C(C)C)C(=O)N2)c(C(=O)O)c1` (stereo not given), 5.61%.
`CC(=O)[O-].CC(=O)[O-].O.O.O.[Pb+2]`: the “activity, negative = inhibition” value was -0.587%.
Take `CN(C)CCc1c[nH]c2ccccc12`: the “activity, negative = inhibition” value was -4.07%.
On the same count and under the same terms, the result for `CC(C)[C@@H](Nc1ccc(C(F)(F)F)cc1Cl)C(=O)OC(C#N)c1cccc(Oc2ccccc2)c1` (stereo not given in full) reads -0.773%; that for `Nc1ccccc1C(=O)OC/C=C/c1ccccc1`, -0.963%.
In the case of `CCCCCCCCCCCCCCC(Br)C(=O)O` (stereo not given), the “activity, negative = inhibition” value was -17.7%.
For `O=C(O)C(F)(F)C(F)(F)C(F)(F)C(F)(F)C(F)(F)F`, the “activity, negative = inhibition” value was 3.34%.
The same measure, in the same setting: the same measure for `CCCSC(=O)N(CCC)CCC`: -16.5%; for `C[C@H]1CC[C@@H]2[C@@H](C)[C@H]3[C@H](C[C@H]4[C@@H]5CC=C6CC(O[C@@H]7O[C@H](CO)[C@H](O)[C@H](O[C@@H]8O[C@H](CO)[C@@H](O)[C@H](O)[C@H]8O)[C@H]7O[C@H]7O[C@@H](C)[C@H](O)[C@@H](O)[C@H]7O)CC[C@]6(C)[C@H]5CC[C@]34C)N2C1` (stereo not given in full): -16.5%.
`O=C(CCCN1CCC(n2c(=O)[nH]c3ccccc32)CC1)c1ccc(F)cc1`: the Potency is 2.05 µM (active).
Take `O=C(CBr)OCc1ccccc1`: the “activity, negative = inhibition” value is 6.19%.
The same measure, in the same setting: the same measure for `Oc1ccccc1Br`: -2.53%; for `CCNc1nc(Cl)nc(NC(C)(C)C)n1`: 2.5%; for `O=C1CN2CCOC2(c2ccccc2Cl)c2cc(Cl)ccc2N1` (stereo not given): 1.77% [at 28.3 µM].
The same measure, in the same setting: the result for `CCOc1nc(C(Cl)(Cl)Cl)ns1` reads 1.04%.
As for `CCc1ccc(C(=O)NN(C(=O)c2cc(C)cc(C)c2)C(C)(C)C)cc1`, the Potency was 2.98 µM (active).
